Compound activity from PubChem.
Pf growth 96h = inhibits malaria parasite growth, 96 h. Potency, µM (titrated, usually from 28.7 µM), for inactives: top-dose activity change, negative = inhibition, most hits filed as inhibitors. P. falciparum luciferase reporter growth, 96 h. actives 6.9% (n = 320,000); note: potency is the fitted concentration of half-maximal effect; % is set by controls: 0 for no effect and ±100 for the full control effect
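Compounds incubated with erythrocytes infected by luciferase-expressing P. falciparum (2% hematocrit, 0.05% parasitemia final) for 96 hours, 37 C in 5% CO2. Growth inhibition scored as decreased luciferase luminescence.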
Shiga toxin inh = Shiga toxin inhibition | Vero cells, Shiga toxin protein synthesis inhibition reporter | inhibition, % at 38.7 µM | actives 9.2% (n = 290,000) | AID 2315; in the data active = inhibition mostly above about 28%, no sharp cut-off; inactive = mostly below about 43%; note: 0% is about no effect
AMA1 RON2 block = AMA1-RON2 (P. falciparum) interaction inhibition; AlphaScreen AMA1-biotinylated RON2 peptide binding; Potency, µM (top dose mostly 58.2 µM), for the others: at the highest dose activity change, negative = inhibition, usual class: inhibitors; actives 0.2% (n = 360,000); AID 720542;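 note: potency is the fitted concentration of half-maximal effect; 0% = vehicle wells and -100% = peptide control; nearly all actives have a fitted effect of over 45% in size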
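AMA1 (3D7) with his tag at 25 nM final met compounds first, then biotinylated RON2 peptide at 25 nM; detection used donor plus acceptor beads, 10 µg/mL apiece, read by AlphaScreen after 30 min at room temperature.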
CHX counter = counter-screen for Shiga toxin inhibitors: cycloheximide protein synthesis inhibition; cell reporter, cycloheximide protein synthesis inhibition counterscreen; max response, %; actives 12% (n = 300,000); in the data active = max response mostly above about 13%, no sharp cut-off; inactive = mostly below about 14%; note: read at 38.3 µM for the half of the compounds with a filed dose; 0% is about no effect
Pf growth 48h = P. falciparum growth inhibition at 48 hours (one generation) | P. falciparum luciferase growth in erythrocytes, 48 h | Potency, µM (series often up to 28.7 µM), without a hit: top-dose activity change, negative = inhibition, actives largely listed as inhibitors | actives 5.9% (n = 310,000); note: potency is the fitted concentration of half-maximal effect; % is set by controls: 0 for no effect and ±100 for the full control effect
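Growth was read as firefly luciferase luminescence after a 48 h, 37 C, 5% CO2 exposure of compounds to reporter-bearing P. falciparum cultures (0.1% parasitemia, 2% hematocrit final) in Albumax-supplemented RPMI 1640.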
HCV inhibitor = HCV inhibition. Huh7.5.1 HCVcc-Cre infection, luciferase reporter, 44 h. Potency, µM (series often up to 41.8 µM), for inactives: at the highest dose activity change, negative = inhibition, hits mostly inhibitors. actives 3.4% (n = 340,000). AID 651820; note: potency is the fitted concentration of half-maximal effect; % is set by controls: 0 for no effect and ±100 for the full control effect
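Reporter virus HCVcc-Cre (~0.5 moi) infects cells exposed to compound; seeding density 1,000 cells/well with 4 h settling beforehand. Luminescence, 15 sec read, taken 44 h post-infection following a 15 min RT substrate incubation.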
* marks the source's active call; other numbers are inactive results; u = inconclusive; x = no result shown; ! = a repeat was not active; [ ] = another dose, or the depositor's remark. Compounds with a hit are over-represented: about 21% of the library has one in this group of screens. Unless noted, calls come from the whole dose curve; as a rule, active = well fitted curve in the direction sought with a large enough effect; inconclusive = small, poorly fitted or top-dose-only effect, or another doubt; inactive = no such curve, though single readings can be large; an effect the other way counts as inactive or inconclusive.

SMILES | Pf growth 96h | Shiga toxin inh | AMA1 RON2 block | CHX counter | Pf growth 48h | HCV inhibitor
CC(=O)Nc1cccc(-c2csc(Nc3cc(C)ccn3)n2)c1 | -28% | 127* | -5% | 41* | -18% | u
CC(NCc1ccc(F)cc1)C(=O)NC1CCCCC1 (configuration not stated) | -6% | 53* | -1% | 7.1* | 24% | 12%
CC1CCCC2(C1)NC(=S)c1c(sc3c1CCCC3)N2 (configuration not stated) | 5.2µM* | 57 | 53% | 15* | x | -15%
O=[N+]([O-])c1cc(C(F)(F)F)cc([N+](=O)[O-])c1NCCNC(=S)Nc1cccc(F)c1 | u | -4 | -4% | 6 | -16% | u
CCOc1ccc(-c2cc(C(=O)NCCCN3CCCC3)c3ccccc3n2)cc1 | -7% | 15 | -11% | 11 | 12µM* | u
Cc1noc(C)c1COC(=O)c1ccc(S(=O)(=O)NCc2ccco2)cc1 | u | 56 | -13% | 16* | -3% | u
C[C@]12C=CC(=O)N[C@@H]1CC[C@@H]1C2CC[C@]2(C)C(C(=O)Nc3cc(C(F)(F)F)ccc3C(F)(F)F)CC[C@@H]12 (some centres not stated) | 3.4µM* | x | x | x | 4.8µM* | x
Cc1c(Cl)ccc2c(C(=O)NCCN3CCCCC3)cc(-c3ccccn3)nc12 | u | -15 | 8% | 7 | u | 5.6µM*
COC(=O)C1=C(C(=O)OC)SC2(S1)C(C(=O)OC)=C(C(=O)OC)SC1=C2c2cc(C)cc(C)c2NC1(C)C | u | -11 | u | 5 | 5.9µM* | 15%
COc1cccc(CSc2nccn2C)c1 | -26% | 4 | 17% | 13 | 10% | 9%
O=C(COC(=O)CNS(=O)(=O)c1ccc(F)c(F)c1F)NCCc1ccccc1 | 82% | 49* | -6% | 46* | 112% | -1%
O=C(NCc1ccncc1)/C(=N/O)c1ccccc1 | 10µM* | 17 | 15% | -2 | 30% | 9%
CCOC(=O)N/N=C/c1ccc(OC)c(O)c1 | u | 69* | -13% | 33* | 53% | 16%
CC(C)Cn1cc(C(=O)NCCCOC(C)C)c2c3ccccc3n(C)c2c1=O | u | -5 | -1% | 1 | x | -10%
O=C(Nc1ccc(N2CCCC(O)C2)cc1)c1snc2c(=O)[nH]cnc12 (configuration not stated) | 42% | 21 | -2% | 0 | x | 12%
CC(C)N(Cc1ccccc1)C(=O)COC(=O)/C=C/c1cnc2ccccc2n1 | 44% | 50 | -10% | 21* | 12% | 2%
CCc1cc2c(=O)[nH]c(-c3ccncc3)nc2s1 | u | -9 | -7% | 3 | 26% | 37%
c1cc(-c2ccc(N3CCOCC3)cc2)n2cnnc2c1 | x | x | 57% | x | x | x
O=C(O)c1ccc(Nc2nc(-c3cccnc3)cs2)cc1O | 281% | 17 | 4% | 7 | -4% | 2%
O=C(NCc1ccccc1)c1c[nH]c2ccc(S(=O)(=O)Nc3ccc4c(c3)OCCO4)cc2c1=O | 15µM* | 49* | -10% | 12 | u | -20%
COC(=O)[C@@]12C[C@@H](CC(=O)NCCCCc3ccccc3)C(=O)N(Cc3cccc4ccccc34)C1=CCC(C)(C)C2 | x | x | -13% | x | x | x
Oc1ccc(N=Nc2ccccc2)cc1 | 122% | 73* | -16% | 36* | 115% | 1%
CCOc1ccc(-n2c(O)c(/C=N/NC(=O)C3COc4ccccc4O3)c3ccccc3c2=O)cc1 (configuration not stated) | 69% | -9 | 85% | 5 | 14% | -4%
O=C(Nc1cccc([N+](=O)[O-])c1)c1ccncc1 | -19% | -7 | 4% | -2 | 44% | 22%
O=C(O)CC1Sc2ccccc2NC1=O (configuration not stated) | u | -4 | 1% | -9 | u | 12%
SMILES | Pf growth 96h | Shiga toxin inh | AMA1 RON2 block | CHX counter | Pf growth 48h | HCV inhibitor
CCOC(=O)c1cc2c(=Cc3ccc(N(C)C)cc3)c3ccccc3n2[n+]1C | x | x | 20µM* | x | x | u
COc1cccc(CNS(=O)(=O)c2cc(Br)ccc2Br)c1 | x | x | 0% | x | x | x
O=C(N/N=C/c1ccc(Br)o1)c1ccc2c(c1)OCCO2 | 8% | 101* | 12% | 57* | 57% | 6%
C=CCn1c(Sc2ccccc2)nc2c1c(=O)[nH]c(=O)n2C | 8% | -5 | 1% | -1 | 12µM* | 5%
O=C(NC(=S)NNC(=O)c1ccccc1O)c1ccco1 | u | -4 | 13% | 21* | u | -14%
CCCCN(C(=O)c1ccc2c(c1)OCO2)c1ccccc1 | 28% | 8 | 1% | 3 | 15% | -15%
Cc1ccccc1NC(=O)CSCc1nc(N)nc(Nc2ccccc2C)n1 | -13% | 4 | -3% | 16* | 4% | 2%
COc1cc2cc(-c3ccc(O)cc3O)nc(C)c2cc1OC | u | 21 | -24% | 3 | u | 5.6µM*
COc1cc(/C=N/Nc2cc(C)nc(N)n2)ccc1O | u | 36* | 70% | 13 | -31%[0.00184 µM] | -8%
O=C(Cc1cnc2ncnn2c1)N1CCc2c([nH]c3ccccc23)C1c1ccccc1F (configuration not stated) | -8% | -10 | -8% | -3 | -3% | 8%
CCOC(=O)C1C(=O)C=C(C)C(C(=O)OCC)C1c1ccc(OC)cc1 (configuration not stated) | -1%[5.75 µM] | -6 | 0% | -2 | u | -2%
C=CC[C@H](CC(=O)N(CCO)Cc1ccccc1)C(=O)N[C@H](COC(=O)[C@@H](CC=C)CC(=O)OC(C)(C)C)Cc1c[nH]c2ccccc12 | x | x | -5% | x | x | u
NC(=O)CC(NC(=O)c1ccccc1)c1ccc(NCc2ccc(F)c(F)c2)c([N+](=O)[O-])c1 (configuration not stated) | u | -3 | -9% | -3 | u | -2%
OCc1ccccc1O | u | x | x | x | -8% | x
CC(C)=CCC[C@H](C)C[C@@H]1CC2=C(C(=O)OC(C)(C)O2)[C@@H](c2ccc(F)cc2)O1 | x | x | 1% | x | x | x
COc1ccc(N2CCN(C(=O)COC(=O)Cc3c(F)cccc3Cl)CC2)cc1 | -4% | x | -9% | x | u | -9%
CCCc1cc(=O)oc2cc(OC(C)C(=O)NCC3CCC(C(=O)O)CC3)ccc12 (configuration not stated) | u | 7 | 17% | -2 | -13% | -7%
Cn1cc(CC(=O)NCc2ccc(F)cc2)c2ccccc21 | 9% | 6 | -7% | 12* | -2% | 10%
CCc1ccccc1NC(=S)N(CCN(C)C)C(C)c1ccccn1 (configuration not stated) | x | -3 | -35% | 2 | -3% | 22µM*
Cc1cc(=O)[nH]c(N/N=C/c2c(C)nn(-c3ccccc3)c2C)n1 | -25% | 9 | 32% | 3 | 12µM* | 6%
CCCn1c(N)c(C(=O)CSc2nc(C)cs2)c(=O)n(C)c1=O | 9.3µM* | 9 | 0% | 23* | -21% | u
Cc1ccc(S(=O)(=O)N2CCOCC2)cc1C(=O)OCC(=O)NC1CC1 | -6% | x | 12% | x | -29% | 0%
CCC(C(=O)NC1CCCCC1)n1c(SCc2ccccc2F)nc2ccncc21 (configuration not stated) | 8.3µM* | 44 | -4% | 17*! | -10% | -16%
